Test results as given in PubChem BioAssay AID504834 (National Center for Advancing Translational Sciences (NCATS), 2011).
Screen size: about 320,000 compounds; about 22,000 (6.9%) were called active. Another 27% or so got no clear call; they are omitted. The sample as a whole holds a higher share of actives than the screen did. Values without a mark were called inactive. The call rests on the fitted dose curve; in most records, active means well fitted inhibition curve with a large enough effect; inconclusive means small, poorly fitted or top-dose-only effect, or another doubt; inactive means no such curve, though single readings can be large or run the other way.

test: Primary qHTS for delayed death inhibitors of the malarial parasite plastid, 96 hour incubation; conditions: P. falciparum luciferase reporter growth; series mostly up to 28.7 µM; activity change, negative = inhibition: at the top concentration
Summary of the method: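 P. falciparum expressing integrated firefly luciferase, in erythrocytes at 2% hematocrit, 0.05% parasitemia, incubated with compounds 96 h at 37 C, 5% CO2. Growth inhibition read as loss of luminescence; two-generation exposure targets delayed-death apicoplast inhibitors.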
On the % scale 0 is the no-effect control and ±100 the full control effect; potency means the concentration at half of the fitted maximal effect.

Structure (SMILES) | activity change, negative = inhibition | Potency
O=C(NCCCN1CCCCCC1)c1ccc(N2CCCC2=O)cc1 |  | 2.33 µM (active)
COc1ccc(NC(=O)CSc2nncc(=O)n2N)cc1OC | 8.56% | 
Cc1cccc(NC(=O)CN2CCN(CC(=O)NCC3(N4CCCCC4)CCCCC3)CC2)c1C | 1.42% | 
CCOC(=O)C1=C(C)NC(SC)=NC1c1ccccc1 (stereo not given) | -21.1% | 
COC(=O)CN1C(=O)[C@H]2[C@@H](/C=C/c3ccccc3)N3C(=O)CN(CC4CC4)C(=O)[C@@]3(Cc3ccccc3)[C@H]2C1=O | 25.2% | 
Nc1c(C(=O)Nc2ccc3c(c2)OCCO3)nnn1Cc1ccccc1 | 4.21% | 
COc1ccc(OCCCC(=O)NCCc2ccccc2)cc1 | 370% | 
COc1ccccc1C(=O)NC(=S)Nc1ccccc1N1CCCCC1 | 25.3% | 
Cc1cc(=O)oc2cc(NC(=O)C(C)Oc3ccccc3)ccc12 (stereo not given) | 35.7% | 
Cc1ccc(C(=O)N2CC(=O)Nc3ccccc32)o1 | 7.15% | 
COc1ccccc1N1CCN(C(=O)c2ccc(NC3=NC4CS(=O)(=O)CC4S3)cc2)CC1 (stereo not given) |  | 10.4 µM (active)
Oc1ccc(CN2CCN(c3ncccn3)CC2)cc1 | -25.8% | 
COc1ccccc1N1CCN(S(=O)(=O)CCNC(=O)c2ccc(OC(C)C)cc2)CC1 | 13.5% | 
COc1cc(S(=O)(=O)N2CCN=C2c2ccccc2)ccc1Cl | -2.8% | 
O=C(CCc1nc2ccccc2c(=O)[nH]1)OCC(=O)c1cccc(Cl)c1 | 51.6% | 
CCCN(C(=O)c1nc2nccc(C)n2n1)c1c(N)n(Cc2ccccc2)c(=O)[nH]c1=O | -13.1% | 
COc1ccc(C2=NS(=O)(=O)N(C)C(C(=O)N(C)Cc3ccccc3)=C2)cc1 | -24.5% | 
COCCN1C=C2C(=O)C(C)(OC(=O)C3CCCC3)C(=O)C=C2C=C1c1ccsc1 (stereo not given) | 31% | 
CCOC(=O)[C@@H]1[C@H]2COc3ccc(Br)cc3[C@H]2N2C(=O)N(c3ccc(Cl)cc3)C(=O)[C@@]12C |  | 11.7 µM (active)
Cc1ccc(/C=C2\SC(=S)N(CCC(=O)Nc3ccc(O)cc3)C2=O)cc1 | 46.5% | 
COc1ccccc1N1CCN(C(=O)C2Cc3ccccc3CN2C(=O)c2ccco2)CC1 (stereo not given) | -15.4% | 
CCCCNC(=O)C1CCC(=O)N1CCc1ccccc1 (stereo not given) | 14.2% | 
CC(C)(C)C(=O)Nc1c(Br)c(C2CC2)nn1-c1ccccc1 | -2.14% | 

Structure (SMILES) | activity change, negative = inhibition | Potency
COc1ccccc1NC(=O)CCC(=O)OC(C)C(=O)c1ccccc1 (stereo not given) | -3.12% | 
COc1ccc(N2CCN(S(=O)(=O)c3cc(Br)cnc3N)CC2)cc1 | 1.5% | 
CCN(Cc1ccccc1)S(=O)(=O)c1cc2c3c(c1)CCN3C(=O)CC2 | -27.2% | 
CCc1noc(C)c1C(=O)Nc1nc(-c2ccccc2)cs1 | 50.8% | 
O=C(NCCNc1ccc([N+](=O)[O-])cc1Cl)c1ccccc1F | -45.8% | 
CNS(=O)(=O)c1cnccc1N1CCN(c2cccc(C)c2)CC1 |  | 10.4 µM (active)
Cc1cccc(-n2nc3c(c2NC(=O)c2cc4ccccc4o2)CS(=O)(=O)C3)c1 | -14.9% | 
Cc1cc(S(=O)(=O)N2CCOCC2)ccc1OCC(=O)N1CCOCC1 | 9.58% | 
O=C1C=C(c2cccc(Br)c2)C[C@@H](c2ccc(F)cc2)C1 |  | 2.33 µM (active)
COc1cccc(N(CC(=O)N2CCc3ccccc3C2)S(C)(=O)=O)c1 | -3.71% | 
COc1ccc(OC)c(C(=O)NC(CC(N)=O)c2ccc(N3CCC(N4CCCCC4)CC3)c([N+](=O)[O-])c2)c1 (stereo not given) | 51.1% | 
Cc1ccc(-c2noc(C3CCCN(C(=O)c4cccc(Cl)c4)C3)n2)o1 (stereo not given) | -0.0475% | 
COCCCN1C(=O)c2ccc(C(=O)Nc3ccc(OC)cc3OC)cc2C1=O | 25.7% [at 5.75 µM] | 
CCCCN(C)CCC(=O)Nc1ccc(Cl)cc1 | 54.5% | 
Cc1ccc2c(c1)N(CC(=O)NCCCN1CCCCC1)C(=O)c1cccnc1O2 |  | 9.28 µM (active)
Cc1cc(NS(=O)(=O)c2ccc(NC(=O)c3cccnc3)cc2)nc(C)n1 | 20.1% | 
COc1cccc(S(=O)(=O)NCc2ccc(C(=O)NCc3ccccn3)cc2)c1 |  | 2.94 µM (active)
O=C(Nc1ccccc1N1CCOCC1)c1csc2c1CCCC2 |  | 10.4 µM (active)
COc1ccccc1N1CCN(CC(=O)NC(=O)NCc2ccco2)CC1 | 27.5% | 
Oc1ccccc1C1=NN(c2ccccc2)C(c2ccccc2)C1 (stereo not given) |  | 1.65 µM (active)
CN(CC(=O)Nc1cccc(F)c1)C(=O)C1CSC2(C)CCC(=O)N12 (stereo not given) | 20.8% | 
Cc1cc(C(F)(F)F)nn1CC(=O)N1CCCC1 | 49.1% | 
Cc1nnc(SCCCn2c(N3CCCCC3)nc3c2c(=O)[nH]c(=O)n3C)s1 |  | 2.08 µM (active)

Structure (SMILES) | activity change, negative = inhibition | Potency
COc1ccc(-c2ccc3nnc(SCC(=O)Nc4ccc(NC(C)=O)cc4)n3n2)cc1 | 11.2% | 
Cc1nc2c(-c3ccc(F)cc3)c(C)nn2c(C)c1CCC(=O)N1CCN(c2ccccn2)CC1 |  | 7.38 µM (active)
COc1cccc(Nc2nnc(SCC(=O)N3CC(=O)Nc4ccccc43)s2)c1 |  | 4.65 µM (active)
Cc1cc(F)ccc1S(=O)(=O)Nc1ccc(C(=O)N(C)Cc2ccco2)cc1 | 30% | 
O=C(CSC1=Nc2ccccc2C2=NC(CC(=O)NCc3ccco3)C(=O)N12)NCc1ccco1 (stereo not given) |  | 1.85 µM (active)
CC(=O)Nc1c2c(nn1-c1cccc(C)c1)CSC2 | 20.2% | 
O=C(NC1(C(F)(F)F)NC(=O)N(C2CCCCC2)C1=O)c1ccco1 (stereo not given) | 12.9% | 
CCOC(=O)N1CCN(Cc2nc3cc(NC(C)=O)ccc3n2C)CC1 | -19.3% | 
COc1ccc(NC(=O)c2cnc(NS(=O)(=O)c3ccccc3)nc2)cc1 | 82.4% | 
CCN(CC)c1ccc(S(=O)(=O)N2CCCCC2)cc1NC(=O)C1=COCCO1 |  | 10.4 µM (active)
Cc1ccc(-n2ccc(=O)c(C(=O)O)n2)cc1 | -10.7% | 
Cc1ccc2nc(Nc3ccccc3)cc(C)c2c1 | 213% | 
COc1ccc(NC(=O)c2cc(-c3ccc(C)cc3)on2)cc1 | -26.3% | 
CN(C(=O)COC(=O)c1nc(Cl)ccc1Cl)C1CCS(=O)(=O)C1 (stereo not given) | 23.1% | 
Cc1cccc(NC(=S)NCCc2ccc(Cl)cc2)c1C | 0% | 
O=C1CCNCCN1[C@H](CO)Cc1ccccc1 | -16.3% | 
NC(=O)Nc1cccc(C(F)(F)F)c1 | 28.4% | 
COc1ccc(/C=C2\SC(=O)N(CCC(=O)NC3CCS(=O)(=O)C3)C2=O)cc1 (stereo not given) | 7.41% | 
CSc1ncccc1C(=O)Nc1ccc(C)cn1 | 43.7% | 
CCOCCCNC(=S)Nc1ccc2nc(N3CCN(CC)CC3)cc(C)c2c1 | 6.14% | 
O=c1oc2c(CN3CCCCC3)c(O)ccc2c2c1CCCCC2 |  | 10.4 µM (active)
COCCn1c(N)c(NCc2ccccc2)c(=O)[nH]c1=O | 6.25% | 
O=C(CN1CCN(C2CCS(=O)(=O)C2)CC1)N1N=C(c2ccc(Cl)cc2)CC1c1ccco1 (stereo not given) | 70.1% | 

Structure (SMILES) | activity change, negative = inhibition | Potency
CC(C)Nc1nnc(SC(C)C(=O)N(C)C2CCCCC2)s1 (stereo not given) | -6.33% | 
COc1ccc(CN2CCN(C(=O)c3cc(C4CC4)nn3-c3ccccc3)CC2)cc1F |  | 11.7 µM (active)
O=C(Nc1ncccc1O)c1ccc(S(=O)(=O)N2CCCCCC2)cc1 |  | 5.22 µM (active)
CC(=O)c1sc(NC(=O)CCCOc2ccccc2C)nc1C | 13.9% | 
CC[C@]1(O)C[C@@H]2CN(CCc3c([nH]c4ccccc34)[C@@](C(=O)OC)(c3cc4c(cc3OC)N(C)[C@H]3[C@@](O)(C(=O)OC)[C@H](OC(C)=O)[C@]5(CC)C=CCN6CC[C@]43[C@@H]65)C2)C1 |  | 0.147 µM (active)
O=C(NCCCn1ccnc1)c1cc2c(s1)CCCC2 | 13.7% | 
Cc1ccsc1/C=C1\SC(N2CCOCC2)=NC1=O | 51.5% | 
COC(=O)C1=C(Nc2ccc(C)cc2)C=C(C)C(C(=O)OC)C1c1ccc(F)cc1 (stereo not given) |  | 11.7 µM (active)
O=C(Nc1cccc(Cl)c1Cl)c1ccccc1NC(=O)C1CC=CCC1C(=O)O (stereo not given) |  | 14.7 µM (active)
CCN(CC)c1ccc(C(=O)N/N=C(\C)c2cccc(OC)c2)cc1 | -11.7% | 
COc1cccc(CN2CCNC(=O)C2CC(=O)N(C)CCc2ccccn2)c1 (stereo not given) | 32.9% | 
Cc1ccc(C(=O)NCC(=O)OCC(=O)Nc2cccc(S(=O)(=O)N3CCCC3)c2)cc1C | 32.5% | 
C=C(C)Cn1c(N2CCN(CC)CC2)nc2c1c(=O)[nH]c(=O)n2C |  | 2.33 µM (active)
CC(=O)c1c(C)oc2ccc(NS(=O)(=O)c3ccccc3)cc12 | 27% | 
Cc1nn(-c2ccccc2)c(Cl)c1/C=N/NC(=O)c1nn(C)cc1[N+](=O)[O-] | -22% | 
CCC(C(=O)OC)n1cnc2c(oc3ccccc32)c1=O (stereo not given) | -14.6% | 
CCC(=O)c1cc(F)ccc1OCC(=O)Nc1ccc2c(c1)OCCO2 | -52.7% | 
Cc1cccc(N(C)C(=O)c2cc(S(=O)(=O)N3CCCCC3)c[nH]2)c1 | -0.248% | 
COc1ccc(S(=O)(=O)N2CCOCC2)cc1NC(=O)COc1ccccc1 | -0.938% | 
CCCC(C)NC(=O)C1CCN(C(=O)C2CC(=O)N(c3ccc(C)cc3)C2)CC1 (stereo not given) | 332% | 
CCOC(=O)c1c(NC(=O)c2cccs2)sc(C)c1C | 50.7% | 
